Shown are actives, neighbours in structure and some others; about 3.3% of the full set was active somewhere.
AmpC inh detg = blocks E. coli AmpC beta-lactamase in detergent assay; P00811; AmpC hydrolysis of nitrocefin, absorbance 480 nm, 0.01% Triton; Potency, µM (series often up to 114 µM), for inactives: top-dose activity change, negative = inhibition, hits mostly inhibitors; 370,000 tested, 0.041% active; AID 485294;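 note: 0% = no-compound wells and -100% = no-enzyme wells; nearly all actives have a fitted effect of over 25% in size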
Target sequence (P00811 whole entry, looked up): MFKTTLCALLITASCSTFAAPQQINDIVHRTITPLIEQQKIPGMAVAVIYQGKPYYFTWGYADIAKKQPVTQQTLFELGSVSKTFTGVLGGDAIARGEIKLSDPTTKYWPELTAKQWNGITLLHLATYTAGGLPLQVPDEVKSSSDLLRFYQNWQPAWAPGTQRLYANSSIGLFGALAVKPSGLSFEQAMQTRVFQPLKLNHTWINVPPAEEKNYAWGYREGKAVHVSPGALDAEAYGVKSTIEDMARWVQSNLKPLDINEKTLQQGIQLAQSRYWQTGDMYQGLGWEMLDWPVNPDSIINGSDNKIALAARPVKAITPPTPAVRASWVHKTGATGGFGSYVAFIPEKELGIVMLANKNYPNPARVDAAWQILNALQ
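AmpC (5.3 nM in the dispensed reagent) in 20 mM phosphate pH 7.0 with 0.01% (detergent screen) or 0.0001% Triton X-100 was preincubated with compounds for 15 min at room temperature. Nitrocefin was then added from an 800 uM solution, and hydrolysis was followed at 480 nm.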
Sm TGR block = blocks Schistosoma mansoni thioredoxin glutathione reductase | Q962Y6 | purified TGR, DTNB reduction, TNB absorbance 405 nm | Potency, µM (titrated, usually from 114 µM), inactives show at the highest dose activity change, negative = inhibition, most hits filed as inhibitors | 360,000 tested, 3% active | AID 485364; note: % is set by controls: 0 for no effect and ±100 for the full control effect; nearly all actives have a fitted effect of over 60% in size
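TGR 20 nM + NADPH 100 uM (dispensed conc.), cpd preinc 15 min RT; start with NADPH (500 uM addition) then DTNB (15 mM addition). Kinetic TNB absorbance, 405 nm filter. Four-parameter Hill fit across titration.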
Tb PYK inh = blocks Trypanosoma brucei pyruvate kinase; Q57TT1; TbPYK enzyme, Kinase-Glo Plus ATP luminescence, 45 min; Potency, µM (titrated, usually from 76.8 µM), for the others: at the highest dose activity, negative = inhibition, most hits filed as inhibitors; 410,000 tested, 0.12% active; AID 624173; note: % is set by controls: 0 for no effect and ±100 for the full control effect; nearly all actives have a fitted effect of over 50% in size
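Glycolytic pyruvate kinase of T. brucei was incubated with substrate, test compound and 130 uM ADP for 45 minutes at room temperature. Luminescent Kinase-Glo Plus signal was measured after 10 minutes.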
SARS PLP yeast = SARS-CoV PLP inhibition in yeast | S. cerevisiae expressing SARS-CoV PLpro, growth rescue | Potency, µM (titrated, usually from 32.9 µM), inactives show at the highest dose activity, positive = growth rescue, most hits filed as activators | 330,000 tested, 0.19% active; calls by dose curve; note: 0% is about no effect; nearly all actives have a fitted effect of over 55% in size
AmpC no deterg = blocks E. coli AmpC beta-lactamase in detergent-free assay. P00811. AmpC nitrocefin hydrolysis, absorbance 480 nm, 0.0001% Triton. Potency, µM (highest dose often 57.1 µM), inactives show top-dose activity change, negative = inhibition, actives largely listed as inhibitors. 330,000 tested, 0.52% active. AID 485341;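 note: plate controls were no compound for no effect and no enzyme for full effect; nearly all actives have a fitted effect of over 20% in size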
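AmpC (5.3 nM in the dispensed reagent) in 20 mM phosphate pH 7.0 with 0.01% (detergent screen) or 0.0001% Triton X-100 was preincubated with compounds for 15 min at room temperature. Nitrocefin was then added from an 800 uM solution, and hydrolysis was followed at 480 nm.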
RE007 growth inh = less growth of the S. pombe RE007 Vpr strain; S. pombe RE007 Vpr strain, BacTiter-Glo ATP luminescence, 24 h; Potency, µM (top dose mostly 92.2 µM), for inactives: at the top dose activity change, negative = less growth, usual class: inhibitors; 360,000 tested, 0.21% active; active = well fitted falling curve with a large enough effect; inconclusive = small, poorly fitted or top-dose-only effect; inactive = no such curve, though single readings can be large or run the other way; note: % is set by controls: 0 for no effect and ±100 for the full control effect; nearly all actives have a fitted effect of over 50% in size
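Fission yeast RE007 carrying one integrated HIV-1 vpr copy, seeded at OD 0.01 in PMG+AL medium with 23 nL pinned compound. Grown 24 h at 30 degrees; viability read by BacTiter-Glo luminescence after 5 min.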
* hit, by the source's call; ? = inconclusive; / = no result given; [ ] = another dose, or the depositor's remark. Unless noted, calls come from the whole dose curve; as a rule, active = well fitted curve in the direction sought with a large enough effect; inconclusive = small, poorly fitted or top-dose-only effect, or another doubt; inactive = no such curve, though single readings can be large; an effect the other way counts as inactive or inconclusive. Potency is the fitted concentration of half-maximal effect.

SMILES	AmpC inh detg	Sm TGR block	Tb PYK inh	SARS PLP yeast	AmpC no deterg	RE007 growth inh
O=C1C2CC=C(Cl)CC2C(=O)N1CN(Cc1ccco1)CN1C(=O)C2CC=C(Cl)CC2C1=O (stereo not drawn)	-9.8%	50.1µM*	-14.2%	-0.9%	-4.6%	2.4%
O=C(O)CCn1cc(C=C2C(=O)NC(=S)NC2=O)c(-c2cc3ccccc3oc2=O)n1	3.8%	10µM*	14.1µM*	-0.4%	-18.7%	-7.8%
CCOC(=O)C1=C(Cn2cnc3ccccc32)NC(=O)NC1c1cc(C)ccc1C (stereo not drawn)	-12.1%	?	-3.4%	-4.8%	29.0%	10.9%
COc1ccc(N=C/C=C2\C=C(c3ccccc3)OC(C)(C)O2)cc1	?	39.8µM*	-10.1%	-20.9%	-13.2%	-3.3%
O=C(CCS(=O)(=O)Cc1ccccc1)N1CCc2ccccc2C1	-9.6%	28.2µM*	?	-4.5%	-22.5%	-14.7%
O=C1OC2(c3ccccc31)c1cc(I)c(O)c(I)c1Oc1c2cc(I)c(O)c1I	50.1µM*	0.891µM*	?	0.8%	25.1µM*	/
Oc1c(Cl)cc(Cl)cc1C=Nc1ccccc1N1CCCC1	?	15.8µM*	/	-50.4%	-19.7%	/
COc1ccc(-n2nc3cc(C)c(NC(=O)c4ccc(-c5ccc(Br)cc5)o4)cc3n2)cc1	12.2%	-11.6%	1.1%	/	/	/
CNCc1ccccc1Sc1ccc(O)c(O)c1	?	22.4µM*	-18.3%	-18.8%	-34.5%	-0.2%
Cc1ccc(N2C(=O)C3C4C=CC(CNC(=S)N5CCN(c6ccccn6)CC5)(O4)C3C2=O)cc1 (stereo not drawn)	0.3%	2.82µM*	-10.2%	-21.5%	-2.1%	3.98µM*
Cc1cc(Br)ccc1NC(=O)COc1cc(=O)n(C)c2ccccc12	-6.5%	-6.8%	4.9%	/	/	/
COc1ccc(CN2CCN(C3CCSCC3)CC2CCO)c(C)c1C (stereo not drawn)	11.1%	35.5µM*	3.6%	1.5%	25.0%	-23.7%
O=C(N/N=C(\c1ccccc1)c1cccnc1)c1cc(O)ccc1O	2.5%	39.8µM*	/	2.1%	-29.3%	/
Cc1ccc(N2C(=O)C3C4C=CC(CNC(=S)Nc5ccc(Cl)cc5)(O4)C3C2=O)cc1 (stereo not drawn)	-0.2%	7.08µM*	-19.1%	-87.6%	-38.9%	22.4µM*
Cc1ccc(NC(=O)c2ccc3nccnc3c2)c(C)c1	-12.8%	56.2µM*	4.5%	-2.2%	-18.7%	-2.5%
O=C(O)c1cccc(NS(=O)(=O)c2ccc3nnn(O)c3c2)c1	-5.1%	-6.1%	-3.8%	1.3%	2.2%	-7.0%
O=C(CSc1nccn1Cc1ccco1)Nc1cc(C(F)(F)F)ccc1Cl	-3.7%	2.6%	-6.9%	/	/	/
CCN1C(=O)CC(N2CCC(Nc3ccc(OC)cc3)CC2)C1=O (stereo not drawn)	-0.1%	-20.3%	-9.6%	-2.4%	-16.0%	-26.3%
Cc1ccc(C)n1-c1ccc(C(=O)Nc2ccccc2)cc1	-4.5%	25.1µM*	0.3%	-1.7%	-38.3%	3.7%
Cc1c(-c2ccccc2)n[nH]c1C(=O)NN	-18.7%	0.1%	-15.3%	-0.4%	-25.8%	-10.5%
CSc1ccc(CCNC(=O)c2cc3cc4cc(C)ccc4nc3s2)cc1	17.7%	4.5%	0.8%	/	/	/
Cn1cc(/C=C2/SC(=O)N(CC(=O)Nc3ccc4c(c3)OCO4)C2=O)c2ccccc21	-11.5%	1.4%	3.5%	-2.5%	-21.3%	3.2%
Cc1cc(C)cc(-n2ccn(Cc3ccc(F)cc3)c(=O)c2=O)c1	7.8%	-6.7%	-2.5%	/	/	/
CCOC(=O)C1CCN(C(=O)CN(Cc2ccccc2)S(C)(=O)=O)CC1	-0.2%	9.4%	2.2%	0.8%	-4.8%	10.4%
CCCN(CCC)S(=O)(=O)c1ccc2c(c1)N(CC(=O)NCc1ccc(F)cc1Cl)C(=O)CS2	11.9%	-0.3%	1.3%[15.4 µM]	/	/	/
SMILES	AmpC inh detg	Sm TGR block	Tb PYK inh	SARS PLP yeast	AmpC no deterg	RE007 growth inh
COc1cccc(NC(=O)C2CCN(c3nc4ccccc4nc3C(F)(F)F)CC2)c1	3.7%	5.5%	-0.2%	/	/	/
Cc1cccc(-c2nc(SCc3cc(=O)c4c(C)cc(C)cc4[nH]3)n[nH]2)c1	-2.1%	-3.2%	-1.8%	/	/	/
O=C(Nc1ccccc1)c1ccc(NCCN2CCOCC2)c(S(=O)(=O)N2CCOCC2)c1	?	4.3%	-0.4%	0.2%	52.9%	3.6%
Cc1ccc(N2C(=O)C3C4C=CC(CNC(=S)Nc5ccc(F)cc5)(O4)C3C2=O)cc1 (stereo not drawn)	-5.8%	3.16µM*	-12.7%	-82.3%	-36.1%	10µM*
CCc1cccc(C)c1NC(=O)CCS(=O)(=O)c1ccc2c(c1)oc(=O)n2C	6.5%	25.1µM*	-18.9%	/	/	/
N#Cc1nc(COc2ccccc2Cl)oc1NCc1cccnc1	1.1%	7.08µM*	-3.6%	3.3%	84.4%	2.5%
CCOC(=O)C1=C(Cc2ccc(OC)cc2)C(=O)c2ccccc2C1=O	0.0%	14.1µM*	?	-26.7%	-31.1%	-11.9%
O=C(CN(C(=O)Cn1nnc(-c2cccs2)n1)c1ccc2c(c1)OCCO2)NCc1ccccc1	-6.8%	-5.8%	-8.7%	-2.6%	-1.1%	0.5%
Cc1ccc(-n2nnnc2SCC(=O)Nc2sc(C)c(C)c2C#N)cc1C	-2.0%	?	-10.3%	?	0.316µM*	6.3%
Cc1ccnc(NC(=S)NC(=O)/C=C/c2ccco2)c1	0.6%	25.1µM*	-9.5%	?	-43.6%	-25.5%
O=C(Nc1ccc(F)cc1)Nc1ccc(S(=O)(=O)N2CCCC2)cc1	1.1%	-12.0%	1.2%	1.6%	-30.4%	3.6%
O=C(O)/C(=C\c1ccco1)NC(=O)c1ccccc1	-12.7%	-4.0%	1.3%	-16.2%	-11.5%	-4.5%
O=C(COC(=O)c1ccc(NS(=O)(=O)c2cccs2)cc1)Nc1nc2c(F)c(F)c(F)cc2s1	-4.3%	-5.7%	-12.4%	-0.4%	20µM*	-6.3%
Cc1ccc(CCN2CC(C(=O)NCc3ccco3)CC2=O)cc1 (stereo not drawn)	-3.6%	44.7µM*	0.1%	3.1%	32.6%	2.3%
CCOc1ccc(NC(=O)N2CCN(c3nnc(C)c4c(C)n(-c5ccccc5)nc34)CC2)cc1	-5.2%	2.0%	0.8%	/	/	/
Cc1c(O)nc(SCC(=O)Nc2ccc3c4c(cccc24)CC3)n(-c2ccccc2)c1=O	-2.0%	-11.4%	-0.9%	?	35.5µM*	13.2%
Cc1c(Br)c(O)c(Br)c2sc(=O)oc12	-3.9%	2.82µM*	?	-1.1%	20µM*	-16.9%
CCOC(=O)c1c(-c2ccc(C)o2)csc1NC(=O)CN1CCCCC1	-0.8%	8.91µM*	1.6%	-3.4%	-20.2%[11.4 µM]	-16.4%
Cc1ccc(/C=c2\sc3n(c2=O)CN(c2ccc(Br)cc2)CN=3)o1	-19.7%	12.6µM*	-11.4%	-0.5%	-34.4%	-2.0%
Cc1cc(C)c(NC(=O)c2ccc3nccnc3c2)c(C)c1	-16.4%	0.8%	0.1%	-5.8%	-25.0%	2.3%

Screening data (PubChem BioAssay)
